GDH-TPI counter: GDH-TPI coupling enzyme inhibitors, primary screen, artefact control for M. tuberculosis FBA inhibitor project, biochemical, absorbance, full deck. 360,000 compounds, 1.2% hits. inhibition, % at 4.8 µM. AID 588335, 2011. GDH-TPI coupled enzyme counterscreen, NADH absorbance; in the data active = inhibition above about 30%
Mtb bLac sens: beta-lactam sensitization of Mtb H37Rv, H37Rv; M. tuberculosis H37Rv growth with meropenem, percent inhibition; inhibition, % at 25 µM; 330,000 compounds, 0.27% hits; call rule not given here;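 also: growth measured after seven days incubation then overnight dye step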
Mtb FBA inh: Mtb FBA enzyme inhibitors, primary screen, biochemical, fluorescence, strain H37Rv; AID 588726, 2011; Fructose-bisphosphate aldolase (Mycobacterium tuberculosis (strain ATCC 25618 / H37Rv)), …; 360,000 compounds, 2.3% hits; purified M. tuberculosis FBA, fluorescence read-out; inhibition, % at 1 µM; in the data active = inhibition above about 27%
Mtb UGM inh: M. tuberculosis UGM enzyme inhibitors, primary screen, biochemical, fluorescence polarization, single point. inhibition, % at 10 µM. purified UGM, fluorescence polarization probe displacement. AID 504406, 2011. 320,000 compounds, 0.06% hits; in the data active = inhibition above about 10%, passing the limit was not always enough; inconclusive = no clear call, values can overlap the other calls
FadD28 FP inh: inhibitors of FadD28 bisubstrate probe binding, primary screen, biochemical, fluorescence polarization, single point | inhibition, % at 12.5 µM | 360,000 compounds, 0.22% hits; in the data active = inhibition above about 8.5%, passing the limit was not always enough; inconclusive = no clear call, values can overlap the other calls
Rv3671c inh: Rv3671c serine protease inhibitors, primary screen, biochemical, fluorescence polarization, M. tuberculosis H37Rv | P9WHR9 | inhibition, % at 5.96 µM | 320,000 compounds, 0.048% hits | AID 2606, 2010; in the data active = inhibition above about 38%;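 also: extracellular domain of Rv3671c used as enzyme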
Target sequence (P9WHR9 whole entry, looked up, the tested form may be a part): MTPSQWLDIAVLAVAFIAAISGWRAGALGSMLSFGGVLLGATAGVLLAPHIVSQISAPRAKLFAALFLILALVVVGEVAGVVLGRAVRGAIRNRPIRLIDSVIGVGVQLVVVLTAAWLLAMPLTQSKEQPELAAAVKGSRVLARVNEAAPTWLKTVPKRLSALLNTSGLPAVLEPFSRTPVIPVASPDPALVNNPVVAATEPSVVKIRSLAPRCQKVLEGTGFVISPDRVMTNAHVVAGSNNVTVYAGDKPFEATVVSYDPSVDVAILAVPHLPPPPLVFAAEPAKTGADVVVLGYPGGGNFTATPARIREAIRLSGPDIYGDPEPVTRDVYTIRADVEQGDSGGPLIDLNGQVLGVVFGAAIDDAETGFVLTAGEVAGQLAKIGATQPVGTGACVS
Hits are given with their value; - = inactive; ? = inconclusive; . = not tested or not shown; + = active, no number. Rows were chosen to be rich in hits. Some 3.7% of all compounds tested hit in one or more screens of this group.

SMILES	GDH-TPI counter	Mtb bLac sens	Mtb FBA inh	Mtb UGM inh	FadD28 FP inh	Rv3671c inh
COc1ccc(/C=C2/N=C(SC)NC2=O)cc1OC	40	-	-	-	-	-
CCN(Cc1ccccc1)c1ccc(/C=N/NC(=O)c2cccc(S(=O)(=O)N3CCOCC3)c2)cc1	43.2	-	-	-	-	-
COc1ccc(CNc2oc(Cc3cccc4ccccc34)nc2C#N)cc1	-	-	-	-	-	-
N#C/C(=C/Nc1ccccc1C(=O)O)C(N)=O	68.3	-	-	-	-	-
Cn1ccc2c(-c3ccc(CO)cc3)cc3c(c21)C1CCC3O1 (stereo not drawn)	.	.	+	.	-	.
Cn1cc(-c2nnc(-c3ccccc3)o2)c2ccccc21	-	-	173	-	-	-
C=CCOc1ccc(C2C(C(=O)c3cccs3)=C(O)C(=O)N2c2nnc(C)s2)cc1 (stereo not drawn)	-	-	-	-	-	-
O=C(COc1ccc2c3c(c(=O)oc2c1)CCC3)N1CCN(c2ccc(F)cc2)CC1	-	-	-	-	-	-
CCOc1ccc(NC(=O)CN2C(=O)NC(C)(c3ccc(OC(F)F)cc3)C2=O)cc1 (stereo not drawn)	-	-	-	-	-	-
CC(=O)CSc1ccc(-c2nc3ccccc3[nH]2)cn1	-	-	-	-	-	-
O=C(CCN1C(=O)S/C(=C\c2ccc(F)cc2)C1=O)Nc1ccc(C(=O)O)c(O)c1	43	-	-	-	-	-
CCCNC(=O)c1cc(C2CCCCN2C(=O)c2ccc(C#N)cc2)on1 (stereo not drawn)	-	.	-	.	-	.
CC(C)(C)NS(=O)(=O)c1ccc(NC(=S)NC(=O)C2CC2)cc1	-	-	-	-	-	-
CCC1(CC)Nc2ccccc2C(=O)N1c1ccc(NC(C)=O)cc1	-	-	-	-	-	-
Cn1c(N)c(N=O)c(=O)n(C)c1=S	43.0	.	-	.	-	.
CC(=O)N1CC2(CC(c3ccc(Cl)cc3Cl)=NO2)CN1c1cccc(Cl)c1 (stereo not drawn)	-	.	-	.	-	.
CC1=C(C(=O)N(C)C)CC(CC(=O)NC2CCCC2)C(=O)N1Cc1ccccc1 (stereo not drawn)	-	.	-	.	-	.
O=C(c1ccccn1)N(Cc1cc2ccccc2[nH]c1=O)C1CCCCC1	-	-	+	-	-	-
O=S1(=O)N=C(N(CCO)/N=C/C=C/c2ccccc2)c2ccccc21	56	-	-	-	-	-
O=C(N/N=C/c1ccc([N+](=O)[O-])o1)c1ccncc1	-	-	-	-	-	-
COc1ccc(C2CC(=O)C3=C(C2)Nc2ncnn2C3c2ccccc2)cc1 (stereo not drawn)	-	-	-	-	-	-
Oc1c(Br)cc(Br)c(/C=N/n2c(-c3ccccc3)n[nH]c2=S)c1Br	-	-	-	-	25	-
COc1cc2c(cc1N)-c1ccc(N)cc1C2	-	.	-	.	-	.
Cc1cc2oc(=O)cc(CN3CCOCC3)c2c(C)c1Cl	-	-	136.7	-	-	.
O=C1NC(=S)S/C1=C\c1cccc([N+](=O)[O-])c1	33	.	-	.	-	.
SMILES	GDH-TPI counter	Mtb bLac sens	Mtb FBA inh	Mtb UGM inh	FadD28 FP inh	Rv3671c inh
Cc1ccc(NC(=O)c2cccc(C(=O)Nc3ccc(C)cc3C(=O)O)c2)c(C(=O)O)c1	-	-	-	13	-	-
COc1ccc2cc3cc(C(=O)NCC4CCCO4)oc3nc2c1 (stereo not drawn)	-	-	+	-	-	-
CCCc1nnc(NC(=O)CCC(=O)N2CCC(Cc3ccccc3)CC2)s1	-	-	-	-	-	-
Cn1c(=O)c(/C=C/c2ccc(F)cc2)nc2ccccc21	-	.	-	.	-	.
O=C(N/N=C/c1ccc([N+](=O)[O-])o1)c1ccc(O)cc1	39.9	-	-	-	-	-
COCCCNC(=O)Cn1cc(/C=C2\C(=O)NC(=O)N(c3ccccc3F)C2=O)c2ccccc21	-	-	-	23	-	-
O=C(N/N=C/c1cccnc1)c1cc2ccccc2o1	31	-	-	-	-	-
O=C(NCc1cccs1)c1csc([C@@H]2C[C@H](O)[C@@H](CO)O2)n1	-	.	-	.	-	.
COc1ccc(C(C)=NOC(=O)c2c(-c3ccccc3Cl)noc2C)cc1CN1CCOCC1	-	.	-	.	-	.
CCCn1c(NC(=O)c2cccc(S(=O)(=O)N3CCCC3)c2)nc2ccccc21	35	-	-	-	-	-
Cc1cc(OCC(=O)OC(C)C)c2c3c(c(=O)oc2c1)CCCC3	-	-	-	-	-	-
COCCNC(=O)Cn1cc(/C=C2\C(=O)NC(=O)N(c3ccccc3F)C2=O)c2ccccc21	-	-	-	15	-	-
COc1cc(/C=C2/SC(=O)NC2=O)ccc1Oc1ccc([N+](=O)[O-])cc1[N+](=O)[O-]	-	-	-	-	-	-
O=C1CCCCC1Nc1ccc(Br)cc1 (stereo not drawn)	-	.	-	.	-	.
C=CCN1C(=O)C(CC(=O)O)S/C1=N/N=C/c1ccc(N(CC)CC)cc1 (stereo not drawn)	34.5	-	-	-	-	-
O=C1NC(=S)S/C1=C\c1cc(Cl)cc(Cl)c1O	-	.	-	.	33	.
Cc1ccccc1CC(=O)Nc1ccc2c(c1)c(=O)n(C)n2-c1cccs1	-	.	-	.	-	.
CC(NC(=O)c1ccccc1N)c1ccccc1 (stereo not drawn)	-	-	46.9	-	-	-
CN(C)C(=O)CCC(=O)N(C)CC1CCCN(CCc2ccc(F)cc2)C1 (stereo not drawn)	-	-	187.9	-	-	-
CCOc1ccc(-n2nc(C(=O)NC3CCCCC3)c3ccccc3c2=O)cc1	-	-	-	-	-	-
CC(=O)c1cccc(Nc2ccc(Br)cc2)c1	.	.	-	.	-	.
Nc1ccc(Cl)c(-c2nc3ncccc3o2)c1	-	-	-	-	-	-
CCOC(=O)C1=CCN(S(=O)(=O)c2ccccc2[N+](=O)[O-])C1c1ccc(C)cc1 (stereo not drawn)	.	.	-	.	-	.
COc1cc(/C=N/NC(=O)CN(Cc2ccccc2)S(=O)(=O)c2ccc3c(c2)OCCO3)ccc1O	-	-	-	-	22	-
COc1ccc(NC(=O)CNc2ccccc2N2CCCC2=O)cc1S(=O)(=O)N1CCOCC1	-	-	-	-	10.2	-
